Assay outcomes as filed in PubChem BioAssay.
ssDAF12 agonist – S. stercoralis DAF-12 nuclear receptor activators, primary screen, cell-based, luminescence, HEK293, GRIP1 co-expression, lit1-tk-luc; Nuclear hormone receptor DAF-12 (Strongyloides stercoralis); activation, % at 6.8 µM; hit rate 1% among 370,000; HEK293 ssDAF-12/GRIP1 lit1-tk-luc reporter; % of 3 µM dafachronic acid response; AID 652126, 2013;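 active = activation above the mean over all tested compounds plus 3 SD, cut at about 0.9% in these data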;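 also: 0% = DMSO-only wells and 100% = 3 µM delta7-dafachronic acid wells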
DAX1 inh-1 – DAX1 (NR0B1) inhibitors on StAR promoter, primary screen, cell-based, luminescence, SF-1 (NR5A1), full-length DAX-1. HEK293T StAR-luciferase reporter, SF-1/DAX-1 repression relief. AID 652010, 2013. inhibition, % at 6.8 µM. hit rate 1.1% among 370,000;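 active = inhibition above the mean over all tested compounds plus 3 SD, cut at about 3.6% in these data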;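 also: 0% = DAX-1 cells with DMSO and 100% = cells lacking DAX-1 with DMSO; higher inhibition means more luminescence from relief of DAX-1 repression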
hcDAF12 agonist – H. contortus DAF-12 nuclear receptor activators, primary screen, cell-based, luminescence, HEK293, lit1-tk-luc reporter; HEK293 hcDAF-12 lit1-tk-luc reporter; 0% DMSO, 100% Δ7-dafachronic acid; activation, % at 6.8 µM; hit rate 1.4% among 370,000; AID 652067, 2013;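 active = activation above the mean of all tested compounds plus 3 SD, cut at about 5.5% in these data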;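 also: 100% = response to 3 µM Δ7-dafachronic acid high control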
DAX1 inh-2 – DAX1 (NR0B1) inhibitors, primary screen, cell-based, HEK293, Gal4-DAX1, luciferase luminescence; AID 504766, 2011; inhibition, % at 6.75 µM; HEK293 Gal4-DAX1 luciferase reporter; Nuclear receptor subfamily 0 group B member 1 (Homo sapiens), P51843; hit rate 0.99% among 340,000;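 active = inhibition above the mean over all tested compounds plus 3 SD, cut at about 4.2% in these data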;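 also: 0% = DAX1-transfected cells with DMSO and 100% = empty-vector control cells with DMSO; inhibition shows as a rise in luminescence from relieved DAX1 repression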
Target sequence (P51843 207-470 limits assumed): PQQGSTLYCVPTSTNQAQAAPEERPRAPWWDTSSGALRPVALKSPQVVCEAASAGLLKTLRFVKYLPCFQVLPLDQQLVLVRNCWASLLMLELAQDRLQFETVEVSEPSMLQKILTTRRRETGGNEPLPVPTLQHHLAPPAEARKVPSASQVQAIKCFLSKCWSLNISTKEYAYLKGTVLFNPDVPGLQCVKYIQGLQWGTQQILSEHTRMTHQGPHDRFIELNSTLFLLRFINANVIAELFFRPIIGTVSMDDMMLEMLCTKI
hgDAF12 agonist – H. glycines DAF-12 receptor agonists, primary screen, cell-based, luminescence, HEK293, GAL4 fusion, UAS-luciferase | Nuclear hormone receptor DAF-12 (Heterodera glycines), GAL4 fusion | HEK293 GAL4-hgDAF12 UAS-luciferase reporter, agonist luminescence; normalized to butyrate control | activation, % at 6.8 µM | hit rate 1.8% among 370,000 | AID 687014, 2013;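 active = activation above a cutoff set at the mean of all screened compounds plus 3 SD, cut at about 10% in these data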;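 also: 0% = DMSO wells and 100% = sodium butyrate wells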
* hit, by the source's call. Only some compounds are listed: those with a hit (about 4.1% of all), similar ones and a draw of the others.

Results for O=c1c2ccccc2nnn1COc1cccc2ccccc12 ?
ssDAF12 agonist: 1.1*; DAX1 inh-1: 1.4; hcDAF12 agonist: 0.0; DAX1 inh-2: 1.6; hgDAF12 agonist: 9.8

What do the screens show for `O=C(c1cc2c(c(-c3cccc(-c4ccncc4)c3)n1)[C@@H](CCO)N(C(=O)c1ccc3c(c1)OCO3)C2)N1CCOCC1`?
ssDAF12 agonist: -0.5; DAX1 inh-1: 3.7*; hcDAF12 agonist: 2.8; hgDAF12 agonist: 7.7

How did O=C1NC(=S)CN1c1ccccc1 do in these assays?
ssDAF12 agonist: -1.2; DAX1 inh-1: 0.3; hcDAF12 agonist: -1.0; DAX1 inh-2: 5.6*; hgDAF12 agonist: 0.4

Results for COC(=O)[C@]12C[C@H](CC(=O)NCCCCc3ccccc3)C(=O)N(CCc3ccc(OC)c(OC)c3)C1=C[C@H](C1CCCC1)O[C@@H]2C ?
ssDAF12 agonist: -1.3; DAX1 inh-1: -0.6; hcDAF12 agonist: -2.3; hgDAF12 agonist: 0.4

How did Cc1noc(/C=C/Nc2ccc(F)cc2F)c1[N+](=O)[O-] do in these assays?
ssDAF12 agonist: 0.5; DAX1 inh-1: 3.3; hcDAF12 agonist: 2.2; DAX1 inh-2: 3.9; hgDAF12 agonist: 12.4*

What do the screens show for `CCCCCCCCN1C(=O)[C@@H](CC(=O)NCc2ccc(C)o2)C[C@@]2(C(=O)OC)C1=C[C@H](C(C)C)O[C@@H]2C1CC1`?
ssDAF12 agonist: -1.1; DAX1 inh-1: -1.7; hcDAF12 agonist: -2.2; hgDAF12 agonist: 1.6

What do the screens show for `COC[C@@H](OC(C)=O)[C@H]1OCc2ccccc2[C@@H]1/C=C/c1ccccc1`?
ssDAF12 agonist: -0.2; DAX1 inh-1: 0.2; hcDAF12 agonist: -0.2; hgDAF12 agonist: 1.1

What do the screens show for `CCc1ccc(C(=O)NC2CCCCC2)s1`?
ssDAF12 agonist: 0.8; DAX1 inh-1: 3.2; hcDAF12 agonist: 3.1; DAX1 inh-2: 0.7; hgDAF12 agonist: 11.2*

What do the screens show for `Cc1cc(N2CCN(C(=O)Oc3ccc(C(F)(F)F)cc3)CC2)c2ccccc2n1`?
ssDAF12 agonist: -2.3; DAX1 inh-1: -3.2; hcDAF12 agonist: -4.6; hgDAF12 agonist: -5.1

What do the screens show for `O=C(NC1CCS(=O)(=O)C1)/C(=C/c1ccc(Cl)cc1)NC(=O)c1ccccc1` (stereo unspecified)?
ssDAF12 agonist: -1.1; DAX1 inh-1: -0.7; hcDAF12 agonist: 0.8; DAX1 inh-2: 4.8*; hgDAF12 agonist: 0.7

What do the screens show for `O=C(NC1CC1)c1sc2cc(F)ccc2c1Cl`?
ssDAF12 agonist: -0.9; DAX1 inh-1: 1.8; hcDAF12 agonist: 0.6; DAX1 inh-2: 1.0; hgDAF12 agonist: 2.5

How did S=C(Nc1ccccc1Cl)N1CCCC1 do in these assays?
ssDAF12 agonist: -1.1; DAX1 inh-1: -0.2; hcDAF12 agonist: -0.6; DAX1 inh-2: 0.6; hgDAF12 agonist: 0.5

What do the screens show for `O=C(CSc1nnc(-c2ccc(O)cc2)o1)Nc1ccc2c(c1)OCCO2`?
ssDAF12 agonist: -0.6; DAX1 inh-1: 3.6*; hcDAF12 agonist: 1.7; DAX1 inh-2: 0.3; hgDAF12 agonist: 7.7

What do the screens show for `CCN(C[C@H]1[C@@H](c2ccc(C3=CCCC3)cc2)[C@H](CO)N1c1nc(C)c(C)s1)S(=O)(=O)c1ccccc1[N+](=O)[O-]`?
ssDAF12 agonist: -1.3; DAX1 inh-1: -0.1; hcDAF12 agonist: 2.6; hgDAF12 agonist: -0.5

Results for COc1ccc(NC(=O)Nc2ccccn2)cc1OC ?
ssDAF12 agonist: 1.5*; DAX1 inh-1: 0.8; hcDAF12 agonist: 1.0; DAX1 inh-2: 0.2; hgDAF12 agonist: -0.3

Results for O=C(O)c1ccc(/C=C2\CCCc3c2nc2ccccc2c3C(=O)O)cc1 ?
ssDAF12 agonist: -0.8; DAX1 inh-1: 0.2; hcDAF12 agonist: 5.1; DAX1 inh-2: -0.4; hgDAF12 agonist: 0.6

Results for CC1CC(=S)Nc2ccccc2N1C(=O)Nc1ccccc1 (stereo unspecified) ?
ssDAF12 agonist: -1.6; DAX1 inh-1: -0.1; hcDAF12 agonist: 0.2; DAX1 inh-2: 5.2*; hgDAF12 agonist: -0.6

How did Cc1ccc(C(O)c2ncc(-c3ccc(Cl)cc3)[nH]2)cc1 (stereo unspecified) do in these assays?
ssDAF12 agonist: -0.8; DAX1 inh-1: -0.3; hcDAF12 agonist: 0.1; hgDAF12 agonist: 6.4
